Results published in PubChem BioAssay (NCATS).
Inconclusive results are not listed. The source made the active and inactive calls. Calls follow the shape of the dose curve; as a rule, active = well fitted inhibition curve with a large enough effect; inconclusive = small, poorly fitted or top-dose-only effect; inactive = flat fitted curve, though single readings scatter.

Legend:
Test in all cases: qHTS profiling for inhibitors of Plasmodium falciparum proliferation (AID 504749); also: nearly all actives have a fitted effect of over 60% in size
Conditions in all cases: P. falciparum in erythrocytes, SYBR Green DNA, 72 h; series mostly up to 28.7 µM
CP217 = test system: CP217
Summary of the method: (§1)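 Quantitative HTS: compounds pinned into medium, infected erythrocytes added (0.3% parasitemia, 2.5% hematocrit), 72 h culture at 37 C under 5% CO2. Saponin/Triton lysis with SYBR Green I, overnight RT, then fluorescence read.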

CP237 = test system: CP237
Summary of the method: as §1

CP238 = test system: CP238
Summary of the method: as §1

CP247 = test system: CP247
Summary of the method: as §1

CP250 = test system: CP250
Summary of the method: as §1

CP252 = test system: CP252
Summary of the method: as §1

CP256 = test system: CP256
Summary of the method: as §1

CP260 = test system: CP260
Summary of the method: as §1

CP262 = test system: CP262
Summary of the method: as §1

CP265 = test system: CP265
Summary of the method: as §1

CP266 = test system: CP266
Summary of the method: as §1

CP268 = test system: CP268
Summary of the method: as §1

CP269 = test system: CP269
Summary of the method: as §1

CP286 = test system: CP286
Summary of the method: as §1

CP291 = test system: CP291
Summary of the method: as §1

CP297 = test system: CP297
Summary of the method: as §1

CP305 = test system: CP305
Summary of the method: as §1

CP315 = test system: CP315
Summary of the method: as §1

CP325 = test system: CP325
Summary of the method: as §1

CP329 = test system: CP329
Summary of the method: as §1

Measured: Potency
Potency is read from the fitted curve at half-maximal effect.

CC12CCC(CC1)C(C)(C)O2
inactive: CP217 | CP237 | CP238 | CP247 | CP250 | CP252 | CP256 | CP260 | CP262 | CP265 | CP266 | CP268 | CP269 | CP286 | CP291 | CP297 | CP305 | CP315 | CP325 | CP329

CC(C(O)c1ccc(O)cc1)N1CCC(Cc2ccccc2)CC1 (stereo not given)
active: CP237 8.91 µM | CP268 15.1 µM | CP269 12 µM | CP291 16.9 µM | CP305 15.1 µM | CP325 15.1 µM

Cc1c(O)cccc1C(=O)N[C@@H](CSc1ccccc1)[C@H](O)CN1C[C@H]2CCCC[C@H]2C[C@H]1C(=O)NC(C)(C)C
inactive: CP250 | CP262 | CP266 | CP305 | CP329

CC(C)(C)C(=O)C(Oc1ccc(Cl)cc1)n1ccnc1 (stereo not given)
inactive: CP256 | CP262 | CP266 | CP329
active: CP217 10 µM | CP237 7.08 µM | CP297 16.9 µM

CSc1ccc2c(c1)C(N1CCN(C)CC1)Cc1ccccc1S2 (stereo not given)
active: CP260 10 µM
inactive: CP250 | CP256 | CP262 | CP265 | CP266 | CP315

Nc1ccc(S(=O)(=O)Nc2ccc(Cl)nn2)cc1
inactive: CP237 | CP260 | CP266 | CP268 | CP269 | CP286 | CP291 | CP297 | CP305 | CP315 | CP325 | CP329

CN(C)CCCN1c2ccccc2Sc2ccc(Cl)cc21
active: CP286 12.6 µM
inactive: CP247 | CP256 | CP262 | CP266 | CP315

CN1CCC[C@@H]1Cc1c[nH]c2ccc(CCS(=O)(=O)c3ccccc3)cc12
inactive: CP252 | CP262 | CP266 | CP269 | CP305 | CP315 | CP329

CCN(CC)CCNC(C(=O)OCCC(C)C)c1ccccc1 (stereo not given)
active: CP237 3.16 µM | CP265 8.91 µM
inactive: CP247 | CP250 | CP262 | CP266 | CP315

CN1CCCCC1CCN1c2ccccc2Sc2ccc(S(C)=O)cc21 (stereo not given)
inactive: CP217 | CP247 | CP252 | CP262 | CP266 | CP297 | CP315 | CP325 | CP329

Oc1ccc(C(O)CNCCCCCCNCC(O)c2ccc(O)c(O)c2)cc1O (stereo not given)
inactive: CP262
active: CP247 11.2 µM | CP260 7.94 µM | CP286 7.08 µM

COCCOC(=O)C1=C(C)NC(C)=C(C(=O)OC/C=C/c2ccccc2)C1c1cccc([N+](=O)[O-])c1 (stereo not given)
inactive: CP266

OCCN1CCN(CCCN2c3ccccc3Sc3ccc(Cl)cc32)CC1
active: CP247 2.51 µM | CP252 3.55 µM | CP256 3.98 µM | CP260 3.16 µM | CP265 3.55 µM | CP286 3.16 µM
inactive: CP266

CN(C)CCN(Cc1ccccc1)c1ccccn1
active: CP237 5.01 µM
inactive: CP217 | CP247 | CP250 | CP256 | CP262 | CP266 | CP269 | CP297 | CP315 | CP329

[Cl][In]([Cl])[Cl]
inactive: CP238 | CP252 | CP262 | CP315 | CP329

OCc1cc(C(O)CNCCCCCCOCCCCc2ccccc2)ccc1O (stereo not given)
inactive: CP217 | CP238 | CP247 | CP250 | CP252 | CP265 | CP266 | CP268 | CP269 | CP291 | CP297 | CP305 | CP315 | CP325 | CP329

CCCc1c(OCCCCc2nn[nH]n2)ccc(C(C)=O)c1O
inactive: CP217 | CP237 | CP238 | CP250 | CP252 | CP256 | CP262 | CP265 | CP266 | CP268 | CP269 | CP286 | CP291 | CP297 | CP305 | CP325 | CP329

CSc1ccc2c(c1)N(CCC1CCCCN1C)c1ccccc1S2 (stereo not given)
inactive: CP266
active: CP237 10 µM | CP260 7.94 µM | CP269 10.7 µM | CP286 11.2 µM

Cc1cc(O)cc2c1O[C@](C)(CCC[C@H](C)CCC[C@H](C)CCCC(C)C)CC2
inactive: CP217 | CP238 | CP247 | CP250 | CP252 | CP256 | CP260 | CP262 | CP265 | CP266 | CP268 | CP269 | CP286 | CP291 | CP297 | CP305 | CP315 | CP325 | CP329

Cc1ccc2nc(N)[nH]c(=O)c2c1Sc1ccncc1
inactive: CP266 | CP297 | CP315
active: CP250 2.24 µM | CP252 1.58 µM | CP256 10 µM | CP260 11.2 µM | CP265 10 µM | CP286 2.82 µM

CNC(=O)Oc1ccc2c(c1)[C@]1(C)CCN(C)[C@@H]1N2C
active: CP237 4.47 µM | CP238 1.78 µM | CP247 1.58 µM | CP250 1.58 µM | CP252 1.78 µM | CP256 2 µM | CP260 8.91 µM | CP265 1.58 µM | CP286 7.08 µM
inactive: CP315

CC(CN1c2ccccc2Sc2ccccc21)N(C)C (stereo not given)
inactive: CP217 | CP238 | CP247 | CP250 | CP252 | CP256 | CP262 | CP266 | CP268 | CP269 | CP286 | CP291 | CP315 | CP325 | CP329

NC(=O)N/N=C/c1ccc([N+](=O)[O-])o1
inactive: CP266 | CP315 | CP329
active: CP237 10 µM | CP260 10 µM | CP265 8.91 µM

CCOc1nc2cccc(C(=O)O)c2n1Cc1ccc(-c2ccccc2-c2nn[nH]n2)cc1
inactive: CP237 | CP238 | CP247 | CP250 | CP256 | CP260 | CP262 | CP265 | CP266 | CP286 | CP297 | CP305 | CP315 | CP325 | CP329
